Screens (PubChem BioAssay)
In the library only some 5.2% were active in any assay of this set; here they are far more common.
esBAF inh = blocks esBAF chromatin remodeling in mouse ES cells | Bmi1-luciferase knock-in reporter, 24 h; 100% = twice the neutral-well signal | reporter increase, % at 12.5 µM | hit rate 2% among 350,000 | AID 602393; in the data active means activation above about 40%; inconclusive means no clear call, values can overlap the other calls;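 further: a rise in the Bmi1 reporter signal indicates esBAF inhibition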
SMARCA2 activ = activators of SMARCA2 function; MG213 cells, MMTV-luciferase reporter, dexamethasone, overnight; activation, % at 9.1 µM; hit rate 1% among 370,000; in the data active means activation above about 7.8%
NR3A LBD binder = NR3A (human) ligand-binding domain modulation | NR3A LBD differential scanning fluorimetry, Tm shift; 0% = protein alone, 100% = glycine-bound protein | Tm shift relative to glycine control, % at 25 µM | hit rate 2.5% among 340,000 | AID 1259313;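 active means melting temperature shift of at least 10% of the positive control shift, at one fixed dose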
NadD block = NadD (S. aureus) enzyme inhibition; hit rate 0.78% among 360,000; purified NadD enzyme, colorimetric absorbance read-out; inhibition, % at 20 µM; in the data active means inhibition above about 26%
SKN-1 block = C. elegans SKN-1 inhibition | C. elegans VP596 Pgst-4::GFP/RFP ratio, acrylamide-induced, 24 h | inhibition, % at 21.8 µM | hit rate 0.49% among 360,000;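 active means interference check ratio from 0.5 to 1.5 plus GFP to RFP signal ratio inhibition reaching or exceeding a fixed threshold, cut at about 30% in these data, passing the limit was not always enough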
Vif imaging = inhibitors of HIV Vif | HEK293T cells, Vif self-association by quenched fluorescence, imaging, 24 h | inhibition, % at 7.49 µM | hit rate 0.35% among 340,000 | AID 602346; in the data active means inhibition above about 50%, passing the limit was not always enough; inconclusive means no clear call, values can overlap the other calls; inactive means below about 31%
SMARCA2 conf = confirmation of SMARCA2 (BRM) function activators. shares compounds with SMARCA2 activ. MG213 cells, MMTV-luciferase with dexamethasone, luminescence, overnight; MG213 cells expressing E1A, Rb sequestered; DMSO wells 0%, reference activator 100%. activation, % at 9.1 µM. hit rate 30% among 3,500. AID 652260;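 active means activation above its plate's cutoff, the mean activation of tested wells plus 3 SD, cut at about 7.9% in these data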
VP16 Luc act = activates GAL4-VP16 luciferase, flagging SMARCA2 activator hits; activation, % at 9.1 µM; hit rate 41% among 3,500; shares compounds with SMARCA2 activ; HEK293 GAL4-VP16 pG5luc reporter, luciferase luminescence; scaled: DMSO wells 0%, SAHA wells 100%;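 active means activation above the solvent-only control well mean plus 3 SD, averaged across control plates, cut at about 5.2% in these data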
Hits are given with their value.

What do the screens show for `CCOc1cc(C2NN=C(c3ccccc3)S2)ccc1OCc1ccc(F)cc1` (centres undefined)?
esBAF inh: inconclusive; SMARCA2 activ: 14; NR3A LBD binder: inactive; NadD block: inactive; SKN-1 block: inactive; Vif imaging: inactive; SMARCA2 conf: inactive; VP16 Luc act: 9.3

What do the screens show for `Cc1ccc(S(=O)(=O)Nc2cccc3c2O[C@@H](CN(C)C(=O)NC2CCCCC2)[C@@H](C)CN([C@H](C)CO)C3=O)cc1`?
esBAF inh: inactive

How did O=C(NCc1cccs1)c1ccncc1 do in these assays?
esBAF inh: inactive; SMARCA2 activ: inactive; NR3A LBD binder: inactive; NadD block: inactive; SKN-1 block: inactive; Vif imaging: inactive

Results for CCN(CC)CCNC(=S)Nc1ccc2nc(N3CCCC3)cc(C)c2c1 ?
esBAF inh: inactive; SMARCA2 activ: 9.6; NR3A LBD binder: inactive; NadD block: inactive; SKN-1 block: inactive; Vif imaging: inactive; SMARCA2 conf: 15.3; VP16 Luc act: inactive

Results for Cc1cc(CN2CCCC(C(=O)Nc3ccc(-c4nc5ccccc5[nH]4)cc3)C2)n[nH]1 (centres undefined) ?
esBAF inh: inactive; SMARCA2 activ: 10.0; NR3A LBD binder: inactive; NadD block: inactive; SKN-1 block: inactive; Vif imaging: inactive; SMARCA2 conf: inactive; VP16 Luc act: 5.5

How did CCCCOC(=O)Nc1ccc(N2CCOCC2)cc1 do in these assays?
esBAF inh: inconclusive; SMARCA2 activ: 10; NR3A LBD binder: inactive; NadD block: inactive; SKN-1 block: inactive; Vif imaging: inactive; SMARCA2 conf: 9.8; VP16 Luc act: 5.7

Results for COCCNC(=O)c1cc2ncc(Br)cn2n1 ?
esBAF inh: inactive; SMARCA2 activ: inactive; NR3A LBD binder: inactive; NadD block: inactive; SKN-1 block: inactive; Vif imaging: inactive

How did Cc1ccc(NC(=O)c2cc(C)on2)cc1 do in these assays?
esBAF inh: inactive; SMARCA2 activ: 8.7; NR3A LBD binder: inactive; NadD block: inactive; SKN-1 block: inactive; Vif imaging: inactive; SMARCA2 conf: inactive; VP16 Luc act: 18.1

How did COc1ccc(Br)cc1/C=N/NC(=O)c1ccco1 do in these assays?
esBAF inh: inactive; SMARCA2 activ: inactive; NR3A LBD binder: inactive; NadD block: inactive; SKN-1 block: inactive; Vif imaging: inactive

What do the screens show for `S=c1nc(Cc2ccc(Cl)cc2)[nH]c2ccccc12`?
SMARCA2 activ: inactive; NR3A LBD binder: inactive; NadD block: inactive; SKN-1 block: inactive; Vif imaging: inactive

What do the screens show for `Cc1ccc(NC(=S)Nc2cc(C)on2)cc1`?
esBAF inh: inactive; SMARCA2 activ: 8.6; NR3A LBD binder: inactive; NadD block: inactive; SKN-1 block: inactive; Vif imaging: inactive; SMARCA2 conf: inactive; VP16 Luc act: 13.2

How did COc1ccc(-c2coc3cc(OC(C)=O)c(OC)cc3c2=O)cc1 do in these assays?
esBAF inh: inactive; SMARCA2 activ: inactive; NR3A LBD binder: inactive; NadD block: inactive; SKN-1 block: inactive; Vif imaging: inactive

Results for C[C@H](CO)N1C[C@H](C)[C@@H](CN(C)C(=O)Nc2ccc(C(F)(F)F)cc2)OCCCC[C@H](C)Oc2ccc(NS(C)(=O)=O)cc2C1=O ?
esBAF inh: inactive

How did COc1cccc(C(=O)NCCSc2ccc(C)cc2)c1 do in these assays?
SMARCA2 activ: inactive; NR3A LBD binder: inactive; NadD block: inactive; SKN-1 block: inactive; Vif imaging: inactive

Results for Cc1nn(CCCC(=O)Nc2cc(Oc3ccc(F)cc3)cc([N+](=O)[O-])c2)c(C)c1[N+](=O)[O-] ?
esBAF inh: inactive; SMARCA2 activ: inactive; NR3A LBD binder: inactive; NadD block: inactive; SKN-1 block: inactive; Vif imaging: inactive

How did CCOc1ccc(N=C(C)C2=C(O)c3ccccc3C2=O)cc1 do in these assays?
SMARCA2 activ: 18.8; NR3A LBD binder: inactive; NadD block: inactive; SKN-1 block: inactive; Vif imaging: inactive; SMARCA2 conf: 8.5; VP16 Luc act: 11.6

How did CCOc1ccc(N=C(/C(C(=O)C(=O)N2CCOCC2)=C(\O)c2ccccc2)c2ccccc2)cc1 do in these assays?
esBAF inh: 67.6; SMARCA2 activ: 9.2; NR3A LBD binder: inactive; NadD block: inactive; SKN-1 block: inactive; Vif imaging: inactive; SMARCA2 conf: inactive; VP16 Luc act: 6.1

How did CCOC(=O)Cn1cnc(-c2ccc([N+](=O)[O-])cc2)c1 do in these assays?
esBAF inh: inactive; SMARCA2 activ: 8.8; NR3A LBD binder: inactive; NadD block: inactive; SKN-1 block: inactive; Vif imaging: inactive; SMARCA2 conf: inactive; VP16 Luc act: 5.8

What do the screens show for `COCCn1cnc2cc(C)c(C)cc21`?
esBAF inh: inactive; SMARCA2 activ: inactive; NR3A LBD binder: inactive; NadD block: inactive; SKN-1 block: inactive; Vif imaging: inactive

How did COc1ccc(-c2nn(CCC(=O)O)cc2/C=C2\SC(N)=NC2=O)cc1OC do in these assays?
SMARCA2 activ: inactive; NR3A LBD binder: inactive; NadD block: inactive; SKN-1 block: inactive; Vif imaging: inactive

Results for Nc1nnc(SCC(=O)N2CCN(c3ccccc3)CC2)n1-c1ccccc1 ?
esBAF inh: inactive; SMARCA2 activ: inactive; NR3A LBD binder: inactive; NadD block: inactive; SKN-1 block: inactive; Vif imaging: inactive

How did CC(O)(c1ccccc1)c1nc(-c2ccc(Cl)cc2)cs1 (centres undefined) do in these assays?
esBAF inh: inactive; SMARCA2 activ: inactive; NadD block: inactive; SKN-1 block: inactive; Vif imaging: inactive

Results for C[C@@H]1CCCCO[C@H](CN(C)Cc2ccc(C(=O)O)cc2)[C@@H](C)CN([C@H](C)CO)C(=O)c2cc(NC(=O)Cc3ccccc3)ccc2O1 ?
esBAF inh: inactive

What do the screens show for `O=C(COc1cccnc1[N+](=O)[O-])Nc1cccc(Br)c1`?
esBAF inh: 63.5; SMARCA2 activ: 10.7; NR3A LBD binder: inactive; NadD block: inactive; SKN-1 block: inactive; Vif imaging: inactive; SMARCA2 conf: inactive; VP16 Luc act: inactive

What do the screens show for `O=C(NCc1ccc2c(c1)CCO2)Nc1ccccc1`?
SMARCA2 activ: 8.7; NR3A LBD binder: inactive; NadD block: inactive; SKN-1 block: inactive; Vif imaging: inactive; SMARCA2 conf: inactive; VP16 Luc act: 5.2

Results for CCCNC(=O)NC[C@H]1[C@H](c2ccc(C3=CCCC3)cc2)[C@@H](CO)N1C(C)=O ?
esBAF inh: inactive

What do the screens show for `C[C@@H]1CCCCO[C@H](CN(C)C(=O)C2CCCCC2)[C@@H](C)CN([C@H](C)CO)C(=O)c2cc(NC(=O)c3ccncc3)ccc2O1`?
esBAF inh: inactive

Results for N/C(=N\OC(=O)c1ccc2c(c1)OCO2)c1cccc([N+](=O)[O-])c1 ?
SMARCA2 activ: 9.9; NR3A LBD binder: inactive; NadD block: inactive; SKN-1 block: inactive; Vif imaging: inactive; SMARCA2 conf: 12; VP16 Luc act: 9.4
